In PubChem BioAssay (EPA / NIEHS):
Some structures have more than one record in an assay (separate samples or runs), and their calls can disagree. Activity calls are given as the source filed them. How the source made its calls: active means hit-call score of the fitted dose curve at least 0.9, where 1 is the maximum; inactive means score below 0.9.

Tests used:
[1] = ATG_CRE_CIS: Attagene CIS-FACTORIAL HepG2 Assay for human cAMP Responsive Element (CRE) binding protein 3 (AID 2282926); conditions: HepG2 CRE cis-reporter, Attagene multiplexed mRNA; actives raise or lower the signal
Summary of the method: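 Human liver HepG2, transient MRTU transfection, 24 h compound exposure. Total RNA → oligo(dT) RT → PCR → 6-FAM primer extension → HpaI cut → CE. Activity called both directions vs DMSO.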

[2] = target: CCAAT/enhancer-binding protein beta (Homo sapiens) (UniProt P17676); assay: ATG_C_EBP_CIS: Attagene CIS-FACTORIAL HepG2 Assay for human CCAAT/Enhancer Binding Protein (C/EBP) beta (AID 2282927); conditions: HepG2 Attagene cis-factorial transcription factor reporter; actives raise or lower the signal
Chain of CCAAT/enhancer-binding protein beta (Homo sapiens) (P17676 whole entry, looked up, the tested form may be a part): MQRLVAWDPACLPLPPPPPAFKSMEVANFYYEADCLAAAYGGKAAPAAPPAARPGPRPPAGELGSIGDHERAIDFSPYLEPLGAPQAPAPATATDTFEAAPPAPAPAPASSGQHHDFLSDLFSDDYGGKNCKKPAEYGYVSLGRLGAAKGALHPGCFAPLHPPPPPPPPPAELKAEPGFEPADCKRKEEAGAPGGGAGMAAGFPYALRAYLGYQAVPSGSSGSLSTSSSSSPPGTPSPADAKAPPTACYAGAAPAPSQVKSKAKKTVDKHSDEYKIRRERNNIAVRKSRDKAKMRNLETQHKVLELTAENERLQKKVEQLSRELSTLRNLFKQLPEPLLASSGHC
Summary of the method: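 Chemical-treated HepG2 cells (24 h) bearing cis-regulated reporter constructs were processed for total RNA, then reverse transcription, PCR amplification, fluorescent primer extension and fragment analysis; gain- and loss-of-signal were fitted against DMSO.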

[3] = ATG_CMV_CIS: Attagene CIS-FACTORIAL HepG2 Assay for human CMV (Internal Marker) (AID 2282928); conditions: HepG2 CMV promoter reporter, transcription factor profiling; actives raise or lower the signal;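 further: endpoint acts as a background internal control marker rather than a target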
Summary of the method: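 CMV internal-marker background readout in transiently transfected HepG2 cells bearing cis-regulated reporter units. Reporter mRNA is measured 24 h after dosing by RT-PCR and capillary electrophoresis, with bidirectional fitting against DMSO.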

[4] = ATG_DR4_LXR_CIS: Attagene CIS-FACTORIAL HepG2 Assay for human Liver X Receptor (LXR), DR4 submotif (AID 2282929); conditions: HepG2 Attagene DR4 cis-reporter, mRNA transcription; actives raise or lower the signal
Summary of the method: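 Total RNA from 24 h-treated, MRTU-transfected HepG2 cells underwent reverse transcription, PCR, fluorescent primer extension and restriction digestion before capillary electrophoresis. Both increases and decreases in reporter signal were fitted against DMSO.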

[5] = target: Aryl hydrocarbon receptor (Homo sapiens) (UniProt P35869); assay: ATG_Ahr_CIS: Attagene CIS-FACTORIAL HepG2 Assay for human Aryl Hydrocarbon Receptor (Ahr) (AID 2282930); conditions: HepG2 AhR cis-factorial reporter transcription; actives raise or lower the signal
Chain of Aryl hydrocarbon receptor (Homo sapiens) (P35869 whole entry, looked up): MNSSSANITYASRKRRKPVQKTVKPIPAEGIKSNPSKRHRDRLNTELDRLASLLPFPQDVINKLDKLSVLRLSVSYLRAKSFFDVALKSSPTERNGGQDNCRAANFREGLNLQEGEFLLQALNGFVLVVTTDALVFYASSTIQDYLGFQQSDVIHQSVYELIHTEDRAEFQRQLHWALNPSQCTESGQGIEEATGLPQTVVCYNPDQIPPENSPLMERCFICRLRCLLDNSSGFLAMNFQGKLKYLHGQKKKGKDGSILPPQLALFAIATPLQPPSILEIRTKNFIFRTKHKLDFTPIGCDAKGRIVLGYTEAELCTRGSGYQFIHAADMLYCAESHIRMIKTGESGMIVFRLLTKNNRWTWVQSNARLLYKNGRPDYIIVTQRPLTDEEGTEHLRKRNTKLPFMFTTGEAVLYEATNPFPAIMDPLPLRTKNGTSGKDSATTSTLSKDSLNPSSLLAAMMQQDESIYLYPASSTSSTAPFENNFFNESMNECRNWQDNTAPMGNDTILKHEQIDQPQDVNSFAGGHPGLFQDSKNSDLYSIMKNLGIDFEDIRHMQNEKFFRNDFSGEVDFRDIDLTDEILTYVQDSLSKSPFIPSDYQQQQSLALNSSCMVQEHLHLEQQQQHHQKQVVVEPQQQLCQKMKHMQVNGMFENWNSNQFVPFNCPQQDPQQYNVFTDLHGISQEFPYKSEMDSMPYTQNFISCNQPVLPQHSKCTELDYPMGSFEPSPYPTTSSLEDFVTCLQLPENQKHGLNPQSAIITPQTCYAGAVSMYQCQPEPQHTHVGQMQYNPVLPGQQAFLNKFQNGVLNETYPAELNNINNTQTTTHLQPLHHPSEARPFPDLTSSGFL
Summary of the method: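 Following 24 h of chemical dosing, transfected HepG2 liver cells with cis-driven reporter units were lysed for RNA; reporter mRNA was quantified via RT-PCR and capillary electrophoresis, and responses fitted bidirectionally from DMSO.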

[6] = ATG_AP_1_CIS: Attagene CIS-FACTORIAL HepG2 Assay for human Activator Protein 1 (AP-1) (AID 2282931); conditions: HepG2 Attagene cis-factorial AP-1 reporter mRNA; actives raise or lower the signal
Summary of the method: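 HepG2, transient cis-reporter transfection; 24 h; readout RT-PCR/CE fluorescence; DMSO baseline, gain and loss fitted.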

[7] = ATG_AP_2_CIS: Attagene CIS-FACTORIAL HepG2 Assay for human Activator Protein 2 (AP-2) (AID 2282932); conditions: HepG2 AP-2 cis-reporter, Attagene transcription factor profiling; actives raise or lower the signal
Summary of the method: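 HepG2 cells were transiently transfected with multiple cis-promoter reporter transcription units and dosed for 24 h. Reporter mRNA was measured by RT-PCR with capillary electrophoresis fluorescence; bidirectional fits relative to DMSO baseline.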

[8] = ATG_BRE_CIS: Attagene CIS-FACTORIAL HepG2 Assay for human Bone Morphogenetic Protein (BMP) Response Element (BRE) (AID 2282933); conditions: HepG2 BMP response element reporter, Attagene transcription factor profiling; actives raise or lower the signal
Summary of the method: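 Multiplexed cis-reporter assay, HepG2, 24 h exposure. mRNA from reporter units quantified via RT-PCR/CE; DMSO baseline; bidirectional curve fit.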

[9] = target: Retinoic acid receptor alpha (Homo sapiens) (UniProt P10276); assay: ATG_DR5_RAR_CIS: Attagene CIS-FACTORIAL HepG2 Assay for human Retinoic Acid Receptor Alpha (RARE), DR5 submotif (AID 2282934); conditions: HepG2 Attagene cis-factorial RARE DR5 reporter, mRNA; actives raise or lower the signal
Chain of Retinoic acid receptor alpha (Homo sapiens) (P10276 whole entry, looked up): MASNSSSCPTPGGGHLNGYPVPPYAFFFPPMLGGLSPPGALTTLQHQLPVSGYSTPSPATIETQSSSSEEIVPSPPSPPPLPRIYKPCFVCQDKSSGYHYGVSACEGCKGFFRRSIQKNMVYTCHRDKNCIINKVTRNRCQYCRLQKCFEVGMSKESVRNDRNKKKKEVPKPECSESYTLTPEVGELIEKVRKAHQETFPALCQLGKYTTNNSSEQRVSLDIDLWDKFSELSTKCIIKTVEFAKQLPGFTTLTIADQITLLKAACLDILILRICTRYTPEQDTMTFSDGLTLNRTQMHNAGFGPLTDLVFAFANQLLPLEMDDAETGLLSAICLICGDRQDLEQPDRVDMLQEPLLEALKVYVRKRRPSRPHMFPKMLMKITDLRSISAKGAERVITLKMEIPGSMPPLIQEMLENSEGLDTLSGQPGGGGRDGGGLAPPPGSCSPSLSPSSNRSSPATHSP
Summary of the method: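 Transfected HepG2 reporter cells are exposed to chemicals for 24 h. Then RNA is extracted and the DR5 element reporter transcript is measured by RT-PCR and capillary electrophoresis, with bidirectional curve fitting relative to DMSO.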

[10] = target: Transcription factor E2F1 (Homo sapiens) (UniProt Q01094); assay: ATG_E2F_CIS: Attagene CIS-FACTORIAL HepG2 Assay for human E2F Transcription Factor 1 (AID 2282935); conditions: HepG2 Attagene cis-reporter, E2F reporter RNA transcripts; actives raise or lower the signal
Chain of Transcription factor E2F1 (Homo sapiens) (Q01094 whole entry, looked up): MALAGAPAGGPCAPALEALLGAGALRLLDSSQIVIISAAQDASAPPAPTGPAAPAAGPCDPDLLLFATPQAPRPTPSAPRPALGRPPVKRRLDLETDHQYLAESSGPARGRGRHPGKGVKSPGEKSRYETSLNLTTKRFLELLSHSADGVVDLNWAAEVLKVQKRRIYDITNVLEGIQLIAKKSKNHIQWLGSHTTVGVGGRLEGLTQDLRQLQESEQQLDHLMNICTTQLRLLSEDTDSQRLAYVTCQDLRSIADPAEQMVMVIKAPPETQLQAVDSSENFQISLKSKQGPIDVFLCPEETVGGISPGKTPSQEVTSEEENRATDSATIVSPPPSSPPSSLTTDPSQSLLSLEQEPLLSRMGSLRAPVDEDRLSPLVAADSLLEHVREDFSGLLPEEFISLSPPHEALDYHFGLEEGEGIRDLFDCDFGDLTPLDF
Summary of the method: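 HepG2 cells transiently transfected with multiplexed cis-element reporter units, dosed for 24 h. Reporter mRNA measured by RT-PCR, 6-FAM primer-extension labeling, HpaI digestion and capillary electrophoresis; bidirectional fit versus DMSO baseline.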

[11] = ATG_E_Box_CIS: Attagene CIS-FACTORIAL HepG2 Assay for human Enhancer Box (E-box) (AID 2282936); conditions: HepG2 E-box cis-reporter transcription, actives raise or lower the signal
Summary of the method: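 HepG2 cells transiently transfected with multiplexed cis-element reporter units sensing endogenous transcription factor activity; 24 h compound exposure. Reporter mRNA measured by RT-PCR, 6-FAM primer extension, HpaI digestion and capillary electrophoresis; bidirectional fit versus DMSO.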

[12] = ATG_M_61_CIS: Attagene CIS-FACTORIAL HepG2 Assay for M61 Transcription Factor (Internal Marker) (AID 2282937); conditions: HepG2 Attagene CIS-FACTORIAL M61 internal marker reporter; actives raise or lower the signal
Summary of the method: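 Transfect HepG2 with MRTUs; dose 24 h; isolate RNA; reverse-transcribe with DNase I treatment; PCR-amplify, FAM-label and cut with HpaI for 2 h at 37 C; resolve by CE. Bidirectional fitting against DMSO.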

[13] = APR_HepG2_P-H2AX_72hr: Apredica 72-hour HepG2 Assay for H2AX Phosphorylation (AID 2282916); conditions: imaging, actives raise or lower the signal;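 further: phospho-histone H2A.x immunostain intensity per cell marking DNA damage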
Summary of the method: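 HepG2 human liver cells were exposed for 72 hr to compounds at 0.39–200 uM (10 concentrations, duplicate per plate) in 0.5% v/v DMSO. Fixed, permeabilized cells were immunolabeled for phospho-histone H2A.x with Hoechst 33342 and imaged by HCS fluorescence; bidirectional fit versus DMSO.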

[14] = APR_HepG2_MitoMembPot_72hr: Apredica 72-hour HepG2 Assay for Mitochondrial Membrane Potential (AID 2282917); conditions: imaging, actives raise or lower the signal
Summary of the method: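 HepG2 cells exposed 72 h to compounds at 0.39–200 uM (0.5% v/v DMSO, duplicates); MitoTracker Red CMXRos 250 nM loaded 30 min before 3.7% formaldehyde fixation, imaged by HCS fluorescence. Bidirectional fit versus DMSO.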

[15] = APR_HepG2_MitoticArrest_72hr: Apredica 72-hour HepG2 Assay for Mitotic Arrest (AID 2282918); conditions: high-content imaging, actives raise or lower the signal
Summary of the method: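 Read-out is phospho-histone H3 immunofluorescence with Hoechst nuclear segmentation, imaged at 20x. Human HepG2 liver cells received ten concentrations (0.39–200 uM, final DMSO 0.5% v/v) for 72 hr before fixation. Gain or loss of signal was fitted relative to DMSO.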

[16] = APR_HepG2_MicrotubuleCSK_72hr: Apredica 72-hour HepG2 Assay for Microtubule CSK Stabilty (AID 2282919); conditions: HepG2 microtubule cytoskeleton, high-content imaging, actives raise or lower the signal
Summary of the method: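 HepG2 human liver cells were dosed for 72 h at ten concentrations from 0.39 to 200 uM in duplicate (0.5% v/v DMSO final). Fixed, permeabilized cells were immunostained for alpha-tubulin (Cy5) with a Hoechst counterstain and imaged at 20x.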

[17] = APR_HepG2_StressKinase_72hr: Apredica 72-hour HepG2 Assay for Stress Kinase (AID 2282921); conditions: HepG2 stress kinase (phospho-c-Jun) imaging, actives raise or lower the signal
Summary of the method: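 Cells were exposed for 72 h to ten concentrations (0.39–200 uM, duplicate) at 0.5% v/v DMSO final, then fixed with 3.7% formaldehyde, permeabilized and immunostained for phospho-c-Jun (Cy3 secondary) with Hoechst nuclear counterstain.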

[18] = APR_HepG2_StressKinase_24hr: Apredica 24-hour HepG2 Assay for Stress Kinase (AID 2282922); conditions: HepG2 stress kinase (phospho-c-Jun) imaging, actives raise or lower the signal
Summary of the method: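 HepG2 cells exposed 24 hr to compound at 0.39–200 uM (10 concentrations, duplicate), 0.5% v/v DMSO final. Fixed in 3.7% formaldehyde, permeabilized with Triton X-100, immunolabeled for phospho-c-Jun with Hoechst 33342; HCS fluorescence imaging, bidirectional fit versus DMSO.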

[19] = APR_HepG2_MitoMass_72hr: Apredica 72-hour HepG2 Assay for Mitochondrial Mass (AID 2282924); conditions: high-content imaging, actives raise or lower the signal;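 further: MitoTracker Red CMXRos stain intensity per cell imaged as mitochondrial mass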
Summary of the method: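 HepG2 cells were exposed for 72 hr to compounds at 0.39–200 uM (ten concentrations, duplicate, 0.5% v/v DMSO final). Live cells were stained with 250 nM MitoTracker Red CMXRos for 30 min, then fixed in 3.7% formaldehyde and imaged by HCS fluorescence.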

[20] = APR_HepG2_NuclearSize_72hr: Apredica 72-hour HepG2 Assay for Nuclear Size (AID 2282925); conditions: high-content imaging, actives raise or lower the signal
Summary of the method: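 HepG2 cells were exposed to compounds at ten concentrations from 0.39 to 200 uM (duplicate, 0.5% DMSO final) for 72 hr. After fixation in 3.7% formaldehyde, nuclei were stained with Hoechst 33342 (2 ug/mL) and imaged at 20x.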

Measured: AC50

O=Cc1cccc(Oc2ccccc2)c1
not listed: [13] | [14] | [15] | [16] | [17] | [18] | [19] | [20]
inactive: all other assays above

COS(=O)(=O)c1ccc(C)cc1
not listed: [13] | [14] | [15] | [16] | [17] | [18] | [19] | [20]
inactive: all other assays above

CC(C)(C)c1cc(O)ccc1O
active: [19] 108 µM | [20] 110 µM | [1] 151 µM | [2] 79.7 µM | [3] 64.7 µM | [4] 24.9 µM | [5] 1.85 µM | [6] 66.7 µM | [8] 19.8 µM | [10] 66.5 µM
inactive: all other assays above

CCCCCCCCc1ccc(O)cc1
active: [14] 34.6 µM | [15] 98 µM | [19] 95 µM | [4] 11.2 µM | [6] 18.7 µM
inactive: [13] | [16] | [17] | [18] | [20] | [1] | [2] | [4] | [5] | [6] | [7] | [8] | [10] | [11] | [12]

N#CN=C(N)N
not listed: [13] | [14] | [15] | [16] | [17] | [18] | [19] | [20]
inactive: all other assays above

CC(=O)[O][Hg][c]1ccccc1
active: [13] 3.55 µM | [15] 1.83 µM | [16] 2.44 µM | [17] 7.33 µM | [18] 88.1 µM | [19] 83.5 µM
not listed: [1] | [2] | [9]
inactive: all other assays above

ClC1(Cl)C2(Cl)C3(Cl)C4(Cl)C(Cl)(Cl)C5(Cl)C3(Cl)C1(Cl)C5(Cl)C24Cl (stereo not drawn)
inactive: all assays above
